Compounds without any hit were thinned out: in the full panel of roughly 79,000, 15% have a hit. Calls of active or inactive are those of the source. No stated cut-off is given here; in the data, active means growth inhibition above about 70%; inactive means the rest.
Experiments:
[1] = NCI Yeast Anticancer Drug Screen. Data for the wt1 strain (AID 149);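 further: 0% = growth of vehicle-treated wt1 cultures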; conditions: S. cerevisiae wt1 strain (SPY 50644) growth inhibition, stronger effect = higher value
How it was run: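 The wt1 strain was treated with compounds, and growth was compared with vehicle-treated cultures to give inhibition.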

[2] = NCI Yeast Anticancer Drug Screen. Data for the rad50EPP+ strain (AID 151);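 further: 0% = growth of vehicle-treated control cultures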; conditions: S. cerevisiae rad50 mutant strain, stronger effect = higher value
How it was run: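 Genetically defined yeast (rad50EPP+, DNA damage repair alteration) is grown with compound, and inhibition of growth is expressed relative to vehicle-treated controls.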

[3] = NCI Yeast Anticancer Drug Screen. Data for the mgt1 strain (AID 153); conditions: S. cerevisiae mgt1 mutant growth inhibition, stronger effect = higher value
How it was run: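 In the mgt1 strain, test compounds were added and growth inhibition was determined relative to vehicle-treated controls.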

[4] = NCI Yeast Anticancer Drug Screen. Data for the rad50 strain (AID 155);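 further: 0% = growth of vehicle-only cultures of the same strain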; conditions: S. cerevisiae rad50 strain growth inhibition, stronger effect = higher value
How it was run: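 Cells are treated with compound, grown, and their growth is then scored against vehicle-only cultures of the same repair-deficient yeast strain.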

[5] = NCI Yeast Anticancer Drug Screen. Data for the mec2-1 strain (AID 157); conditions: S. cerevisiae mec2-1 strain, stronger effect = higher value
How it was run: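 Each compound was tested on mec2-1 yeast, a strain altered in DNA damage repair or cell cycle control. Growth inhibition is reported relative to vehicle.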

[6] = NCI Yeast Anticancer Drug Screen. Data for the rad14 strain (AID 159);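 further: 0% = growth of vehicle-treated control cultures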; conditions: S. cerevisiae rad14 strain growth inhibition, stronger effect = higher value
How it was run: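 Readout: yeast growth inhibition, referenced to vehicle-only cultures. Strain bears a defined alteration in DNA damage repair.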

[7] = NCI Yeast Anticancer Drug Screen. Data for the sgs1 mgt1 strain (AID 161);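 further: 0% = growth of cultures given vehicle only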; conditions: S. cerevisiae sgs1 mgt1 strain, stronger effect = higher value
How it was run: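 Inhibition of yeast growth, normalised to vehicle-treated controls, is reported for a strain bearing genetic alterations in DNA damage repair.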

[8] = NCI Yeast Anticancer Drug Screen. Data for the CLN2oe strain (AID 163);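 further: 0% = growth of vehicle-only control cultures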; conditions: S. cerevisiae CLN2oe strain, stronger effect = higher value
How it was run: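 First, the altered yeast strain was treated with each compound; second, its growth was measured; finally, inhibition was derived by comparison with vehicle controls.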

[9] = NCI Yeast Anticancer Drug Screen. Data for the cln2 rad14 strain (AID 165);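 further: 0% = growth equal to vehicle treated cultures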; conditions: S. cerevisiae cln2 rad14 strain, stronger effect = higher value
How it was run: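 Test compounds were added to cln2 rad14 yeast cultures; inhibition of growth was then determined by comparison with vehicle treatment.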

[10] = NCI Yeast Anticancer Drug Screen. Data for the bub3 strain (AID 167); conditions: S. cerevisiae bub3 mutant strain, stronger effect = higher value
How it was run: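 Part of a panel of yeast mutants defective in DNA damage repair or cell cycle regulation. Each strain is grown with compound, and inhibition is calculated relative to solvent-treated cultures.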

[11] = NCI Yeast Anticancer Drug Screen. Data for the wt2 strain (AID 169);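 further: 0% = growth of vehicle-treated yeast cultures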; conditions: S. cerevisiae wt2 strain growth inhibition, stronger effect = higher value
How it was run: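 The panel's yeast strains carry defined changes in DNA repair or cell cycle genes. Each strain is grown with compound, and growth loss is scored relative to vehicle.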

[12] = NCI Yeast Anticancer Drug Screen. Data for the mlh1 strain (AID 171);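 further: 0% = growth of vehicle-treated control cultures of the same strain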; conditions: S. cerevisiae mlh1 strain growth inhibition, stronger effect = higher value
How it was run: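 Inhibition values reflect reduced yeast growth in the presence of compound, referenced to vehicle controls, using a strain chosen for its alteration in DNA repair or cell cycle control.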

[13] = NCI Yeast Anticancer Drug Screen. Data for the sgs1 strain (AID 173);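 further: 0% = growth of vehicle-only control cultures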; conditions: S. cerevisiae sgs1 mutant, stronger effect = higher value
How it was run: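 Vehicle-treated cultures served as reference for growth inhibition of a yeast strain altered in DNA damage repair or cell cycle control after compound exposure.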

[14] = NCI Yeast Anticancer Drug Screen. Data for the mlh1 rad18 strain (AID 175); conditions: S. cerevisiae mlh1 rad18 strain growth inhibition, stronger effect = higher value
How it was run: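 Inhibition values reflect reduced growth of mutant yeast versus vehicle-treated controls following compound exposure; the mutations affect DNA damage repair.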

[15] = NCI Yeast Anticancer Drug Screen. Data for the rad18 strain (AID 177); conditions: S. cerevisiae rad18 mutant growth inhibition, stronger effect = higher value
How it was run: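 Steps: expose repair-mutant yeast to compound; measure growth; express as inhibition relative to vehicle control.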

[16] = NCI Yeast Anticancer Drug Screen. Data for the rad52 strain (AID 147);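 further: 0% = growth of vehicle-treated control cultures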; conditions: S. cerevisiae rad52 mutant growth inhibition, stronger effect = higher value
How it was run: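 Inhibition of yeast growth, referenced to vehicle controls, was the measured output for a strain with defective DNA damage repair.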

[17] = at 5.0 µM (retest, dose inferred, filed as 0.5)
[18] = at 50.0 µM (retest, dose inferred, filed as 5.0)

Measured: growth inhibition

CC1CN=C(Nc2ccccc2)S1 (stereo not drawn)
inactive: [1]; at 1.2 µM -15% | [1]; at 3.7 µM -5% | [1]; at 11.0 µM -21% | [1]; at 33.0 µM -25% | [1]; at 100.0 µM -32% | [2]; at 1.2 µM -52% | [2]; at 3.7 µM -46% | [2]; at 11.0 µM -49% | [2]; at 33.0 µM -72% | [2]; at 100.0 µM -54% | [3]; at 1.2 µM -57% | [3]; at 3.7 µM -76% | [3]; at 11.0 µM -54% | [3]; at 33.0 µM -51% | [3]; at 100.0 µM -60% | [4]; at 1.2 µM -5% | [4]; at 3.7 µM 12% | [4]; at 11.0 µM -7% | [4]; at 33.0 µM 3% | [4]; at 100.0 µM -17% | [5]; at 1.2 µM -49% | [5]; at 3.7 µM -67% | [5]; at 11.0 µM -80% | [5]; at 33.0 µM -40% | [5]; at 100.0 µM -60% | [6]; at 1.2 µM -49% | [6]; at 3.7 µM -54% | [6]; at 11.0 µM -58% | [6]; at 33.0 µM -51% | [6]; at 100.0 µM -41% | [7]; [17] 2% | [7]; [18] 6% | [8]; at 1.2 µM -14% | [8]; at 3.7 µM -15% | [8]; at 11.0 µM -7% | [8]; at 33.0 µM -2% | [8]; at 100.0 µM 10% | [9]; [17] 16% | [9]; [18] 37% | [10]; at 1.2 µM -26% | [10]; at 3.7 µM -20% | [10]; [17] 26% | [10]; at 11.0 µM -41% | [10]; at 33.0 µM -25% | [10]; [18] 9% | [10]; at 100.0 µM -46% | [11]; at 1.2 µM -31% | [11]; at 3.7 µM -15% | [11]; at 11.0 µM -21% | [11]; at 33.0 µM -24% | [11]; at 100.0 µM -13% | [12]; at 1.2 µM -8% | [12]; at 3.7 µM -7% | [12]; at 11.0 µM -14% | [12]; at 33.0 µM -32% | [12]; at 100.0 µM -24% | [13]; at 1.2 µM -29% | [13]; at 3.7 µM -36% | [13]; at 11.0 µM -40% | [13]; at 33.0 µM -23% | [13]; at 100.0 µM -40% | [15]; at 1.2 µM -50% | [15]; at 3.7 µM -54% | [15]; at 11.0 µM -51% | [15]; at 33.0 µM -58% | [15]; at 100.0 µM -42%
active: [4]; [17] 100% | [4]; [18] 100% | [4]; at 50.0 µM 78.5% | [5]; [17] 100% | [5]; [18] 100% | [5]; at 50.0 µM 88.8% | [7]; at 50.0 µM 89.2% | [9]; at 50.0 µM 90.3% | [10]; at 50.0 µM 87.4% | [14]; [17] 100% | [14]; [18] 100% | [14]; at 50.0 µM 81.6%

c1cc2c(cc1C1OC[C@H]3[C@@H](c4ccc5c(c4)OCO5)OC[C@@H]13)OCO2 (stereo partly drawn)
active: [10]; [17] 70% | [10]; [18] 83% | [10]; at 50.0 µM 75.8%
inactive: [16]; at 1.2 µM -9% | [16]; at 3.7 µM -16% | [16]; at 11.0 µM -3% | [16]; at 33.0 µM -1% | [16]; at 100.0 µM -6% | [3]; at 1.2 µM -4% | [3]; at 3.7 µM -9% | [3]; at 11.0 µM -2% | [3]; at 33.0 µM -5% | [3]; at 100.0 µM -5% | [4]; at 1.2 µM -16% | [4]; at 3.7 µM -19% | [4]; [17] 2% | [4]; at 11.0 µM -16% | [4]; at 33.0 µM -22% | [4]; [18] 3% | [4]; at 50.0 µM 15.3% | [4]; at 100.0 µM 8% | [5]; at 1.2 µM -2% | [5]; at 3.7 µM -4% | [5]; [17] 2% | [5]; at 11.0 µM -4% | [5]; at 33.0 µM -5% | [5]; [18] 8% | [5]; at 50.0 µM -0.6% | [5]; at 100.0 µM -1% | [6]; at 1.2 µM 1% | [6]; at 3.7 µM 6% | [6]; at 11.0 µM 17% | [6]; at 33.0 µM 26% | [6]; at 100.0 µM 28% | [7]; [17] 7% | [7]; [18] 20% | [7]; at 50.0 µM 60% | [8]; at 1.2 µM -7% | [8]; at 3.7 µM -9% | [8]; at 11.0 µM -10% | [8]; at 33.0 µM -9% | [8]; at 100.0 µM -7% | [9]; [17] -2% | [9]; [18] -8% | [9]; at 50.0 µM 10.8% | [10]; at 1.2 µM 14% | [10]; at 3.7 µM 26% | [10]; at 11.0 µM 37% | [10]; at 33.0 µM 46% | [10]; at 100.0 µM 39% | [11]; at 1.2 µM -1% | [11]; at 3.7 µM 2% | [11]; at 11.0 µM 7% | [11]; at 33.0 µM 24% | [11]; at 100.0 µM 12% | [12]; at 1.2 µM -16% | [12]; at 3.7 µM -8% | [12]; at 11.0 µM -8% | [12]; at 33.0 µM -8% | [12]; at 100.0 µM -6%

Reference: PubChem BioAssay (NCI)
